For seven molecules, Potency and max activation results are on record in PubChem BioAssay (Tox21).

In test [1] the target is Thyrotropin-releasing hormone receptor (Homo sapiens) (UniProt P34981). Briefly: qHTS assay to identify small molecule agonists of the thyrotropin-releasing hormone receptor (TRHR) signaling pathway (AID 1346891; calls by dose curve; further: series mostly up to about 58 µM; on the % scale 0 is the no-effect control and ±100 the full control effect). Summed up: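 Readout was intracellular calcium fluorescence in TRHR-Hek293 cells. Cells were incubated 18 h, dye-loaded 2 h at 37 °C, and treated with compound in agonist mode.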
For orientation: Quantitative high-throughput screening tests each substance at several concentrations.

Test [2] in a line: Caspase-3/7 induction in HepG2 cells by small molecules, qHTS assay (AID 1346978). Further: nearly all actives have a fitted effect of over 15% in size. Further: potency means the concentration at half of the fitted maximal effect. Summed up: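 Caspase-3/7 induction was measured by Caspase-Glo 3/7 luminescence (30 min, room temperature) after a 17 hr compound exposure of wild-type HepG2 cells seeded at 2,000 per well and pre-incubated 5 hr.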
Test [3] in a line: Caspase-3/7 induction in CHO-K1 cells by small molecules, qHTS cell viability counter screen (AID 1346979). Further: nearly all actives have a fitted effect of over 35% in size. Further: potency means the concentration at half of the fitted maximal effect. Summed up: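 Following a 5hr settling period, CHO-K1 cells at 1,500 per well received DMSO-dissolved compounds. Cell viability was quantified 16hr later by CellTiter-Fluor fluorescence, measured after 1hr with reagent at 37C.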
A short description of test [4]: Caspase-3/7 induction in CHO-K1 cells by small molecules, qHTS assay (AID 1346980). Further: nearly all actives have a fitted effect of over 15% in size. Further: potency means the concentration at half of the fitted maximal effect. An outline of the steps: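 Luminescent Caspase-Glo 3/7 read (30min, room temperature) quantified apoptosis induction. Cells were wild-type CHO-K1, treated with compound for 17hr at 37 C and 5% CO2.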
Test [5] is described as follows: Caspase-3/7 induction in HepG2 cells by small molecules, qHTS cell viability counter screen (AID 1346981). Further: series mostly up to about 92 µM; on the % scale 0 is the no-effect control and ±100 the full control effect; nearly all actives have a fitted effect of over 30% in size. An outline of the steps:
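Viability determined by CellTiter-Fluor fluorescence in HepG2 wells also used for the luminescent Caspase-Glo 3/7 read. Compounds were present for 16 hr at 37 C, 5% CO2 before reagent addition.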

In test [6] the target is Nuclear receptor subfamily 1 group I member 2 (Homo sapiens) (UniProt O75469). Briefly: Human pregnane X receptor (PXR) small molecule agonists, qHTS assay (AID 1346982). Further: nearly all actives have a fitted effect of over 35% in size. Further: potency means the concentration at half of the fitted maximal effect. On activation: on the % scale 0 is the no-effect control and ±100 the full control effect. Summed up: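 Compound-induced hPXR transactivation of a CYP3A4 luciferase reporter was scored in HepG2 PXR-Luc cells over 24 hr at 37 C, 5% CO2, by luminescence.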
The target in test [7] is Nuclear receptor subfamily 1 group I member 2 (Rattus norvegicus) (UniProt Q9R1A7). Description: Rat pregnane X receptor (rPXR) activation by small molecules, qHTS assay (AID 1346983). Further: on the % scale 0 is the no-effect control and ±100 the full control effect; nearly all actives have a fitted effect of over 20% in size. The settings on record: rPXR luciferase reporter cells, One-Glo luminescence, 24 h; max activation: active compounds read high. Summed up:
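Luminescent readout (One-Glo luciferase, 30 min room temperature) followed 24 hr compound treatment at 37 C of rPXR cells plated 2,000 per well and preincubated 5hr; qHTS format with compounds delivered in DMSO.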

The target in test [8] is Nuclear receptor subfamily 1 group I member 2 (Homo sapiens) (UniProt O75469). Description: CYP3A4 induction through human pregnane X receptor (PXR) by small molecules, qHTS assay (AID 1346984). Further: potency means the concentration at half of the fitted maximal effect; nearly all actives have a fitted effect of over 40% in size. An outline of the steps: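 Readings come from a luciferase reporter: DPX-2 cells, which are HepG2 cotransfected with PXR and a CYP3A4-promoter construct, were exposed to test compounds for 24 h at 37C before One-Glo detection.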

Test [9] has the same target. Description: Human pregnane X receptor (PXR) activation by small molecules, qHTS assay (AID 1346985). Further: on the % scale 0 is the no-effect control and ±100 the full control effect; nearly all actives have a fitted effect of over 40% in size. Summed up:
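DPX-2 cells (HepG2 co-transfected with a PXR response element and a CYP3A4-promoter luciferase construct) were seeded at 2,000 per well, rested 5 hr at 37C, then exposed to DMSO-dissolved compounds for 24 hr. Activation was read as luciferase luminescence.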

Test [10] deals with Acetylcholinesterase (Homo sapiens) (UniProt P22303). Description: Acetylcholinesterase (AChE) small molecule antagonists: colormetric cell-based qHTS assay (AID 1347395; calls by dose curve; further: on the % scale 0 is the no-effect control and ±100 the full control effect; nearly all actives have a fitted effect of over 30% in size). Summed up:
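After overnight attachment at 37 C, SH-SY5Y cells get 30 min compound exposure; detection cocktail (acetylthiocholine, DTNB) then incubates 90 min at 37 C, and absorbance reflects AChE-generated thiocholine.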

The target is the same in test [11]. Description: Acetylcholinesterase (AChE) small molecule antagonists: enzyme-based qHTS assay (AID 1347397; calls by dose curve; further: on the % scale 0 is the no-effect control and ±100 the full control effect; nearly all actives have a fitted effect of over 55% in size). The note with it: Potency: AChE enzyme activity inhibition. An outline of the steps: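 rhAChE 50 mU/mL (dispensed) + cpd or DMSO, 30 min RT; add DTNB/acetylthiocholine cocktail, 10 min RT; colorimetric thiocholine readout. qHTS, 1536-well format.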
Test [12] shares this target. Briefly: Acetylcholinesterase (AChE) small molecule antagonists: fluorescence cell-based qHTS assay (AID 1347398; calls by dose curve; further: on the % scale 0 is the no-effect control and ±100 the full control effect; nearly all actives have a fitted effect of over 50% in size). The note with it: Potency: AChE activity. An outline of the steps:
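Read-out is Thiolite Green fluorescence at Ex/Em = 490/520 nm, formed by reaction with thiocholine released when cellular AChE in SH-SY5Y cells hydrolyzes acetylthiocholine. Compounds were preincubated 30 min at 37 C before substrate.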

Test [13] has the same target. Briefly: Acetylcholinesterase (AChE) small molecule antagonists: enzyme-based qHTS assay with human liver microsomes (AID 1347399; calls by dose curve; further: on the % scale 0 is the no-effect control and ±100 the full control effect; nearly all actives have a fitted effect of over 60% in size). The note with it: Potency: qHTS inhibition. Summed up: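 Recombinant human AChE (50 mU/mL in the enzyme mix) and human liver microsomes (0.25 mg/mL final) were preincubated with compound and NADPH (0.25 mg/mL final) for 30 min at 37 C. Acetylthiocholine/DTNB was then added; thiocholine was read colorimetrically after 10 min at room temperature.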

Test [14] concerns the target Cytochrome P450 2D6 (Homo sapiens) (UniProt P10635). Briefly: Cytochrome P450 Family 2 Subfamily D Member 6 (CYP2D6) small molecule antagonists: luciferase reporter qHTS assay (AID 1671196). Further: potency means the concentration at half of the fitted maximal effect; nearly all actives have a fitted effect of over 50% in size. An outline of the steps: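 Each well received CYP2D6 with its proluciferin substrate and chemical, sat 10 min, then got NADPH regeneration solution for 1 h at room temperature. Luminescence in RLU served as the activity measure.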
For orientation: A reporter such as luciferase makes a cellular process visible.

The target in test [15] is Cytochrome P450 2C19 (Homo sapiens) (UniProt P33261). Briefly: Cytochrome P450 Family 2 Subfamily C Member 19 (CYP2C19) small molecule antagonists: luciferase reporter qHTS assay (AID 1671197). Further: nearly all actives have a fitted effect of over 65% in size. Further: potency means the concentration at half of the fitted maximal effect. Summed up:
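P450-Glo CYP2C19 screening system; proluciferin substrate; DMSO compound stocks; 10 min RT preincubation; NADPH regeneration, 1 h at 37C; luciferin detection reagent, 20 min RT; luminescence as RLU.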

Test [16] deals with Cytochrome P450 2C9 (Homo sapiens) (UniProt P11712). Briefly: Cytochrome P450 Family 2 Subfamily C Member 9 (CYP2C9) small molecule antagonists: luciferase reporter qHTS assay (AID 1671198). Further: nearly all actives have a fitted effect of over 50% in size. Further: potency means the concentration at half of the fitted maximal effect. Summed up:
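Enzyme-substrate mix preincubated with compound 10 min at room temperature; reaction started with NADPH regeneration solution, 1 h 37C. Luminescent luciferin product read after 20 min detection reagent.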

In test [17] the target is Voltage-gated inwardly rectifying potassium channel KCNH2 (Homo sapiens) (UniProt Q12809). Description: Human Ether-a-go-go-Related Gene (hERG) channel small molecule antagonists: fluorescence cell-based qHTS assay (AID 1671200). Further: nearly all actives have a fitted effect of over 50% in size. Further: potency means the concentration at half of the fitted maximal effect. Summed up:
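In this thallium-flux screen, overnight-cultured U2OS cells bearing the channel are dye-loaded in darkness for an hour, rested 10 min at room temperature, and then monitored kinetically at 480/540 nm for two minutes post-stimulus.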
A general note: Block of hERG is tested as a sign of cardiac risk.

Test [18] addresses Cytochrome P450 1A2 (Homo sapiens) (UniProt P05177). Description: Cytochrome P450 Family 1 Subfamily A Member 2 (CYP1A2) small molecule antagonists: luciferase reporter qHTS assay (AID 1671199). Further: nearly all actives have a fitted effect of over 50% in size. Further: potency means the concentration at half of the fitted maximal effect. Summed up:
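Enzymatic CYP1A2 assay, human, luminescent: 10 min compound–enzyme–substrate preincubation, 1 h NADPH-dependent turnover, 20 min detection step, room temperature throughout. Reduced light indicates lower CYP1A2 activity.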

The target of test [19] is Cytochrome P450 3A4 (Homo sapiens) (UniProt P08684). Briefly: Cytochrome P450 Family 3 Subfamily A Member 4 (CYP3A4) small molecule antagonists: luciferase reporter qHTS assay (AID 1671201). Further: nearly all actives have a fitted effect of over 50% in size. Further: potency means the concentration at half of the fitted maximal effect. Summed up:
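CYP3A4 activity was followed with a P450-Glo proluciferin substrate. Test compounds in DMSO were preincubated 10 min; NADPH regeneration then ran 1 h, and light output was read 20 min after detection reagent.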

Each structure is given as a SMILES string. Several values for one entry are separate records, joined by “and”; a condition that tells them apart may be missing. Identical values can stand only once. Values without a mark were called inactive. Results filed as inconclusive are left out. Activity calls are given as the source filed them. Unless noted, the call rests on the fitted dose curve; in most records, active means well fitted curve in the direction sought with a large enough effect in the repeat runs; inconclusive means weak or mixed curves; inactive means no such curve, though single readings can be large; an effect the other way counts as inactive or inconclusive.

Nuclear receptor subfamily 1 group I member 2 (Homo sapiens), sequence (O75469 whole entry, looked up): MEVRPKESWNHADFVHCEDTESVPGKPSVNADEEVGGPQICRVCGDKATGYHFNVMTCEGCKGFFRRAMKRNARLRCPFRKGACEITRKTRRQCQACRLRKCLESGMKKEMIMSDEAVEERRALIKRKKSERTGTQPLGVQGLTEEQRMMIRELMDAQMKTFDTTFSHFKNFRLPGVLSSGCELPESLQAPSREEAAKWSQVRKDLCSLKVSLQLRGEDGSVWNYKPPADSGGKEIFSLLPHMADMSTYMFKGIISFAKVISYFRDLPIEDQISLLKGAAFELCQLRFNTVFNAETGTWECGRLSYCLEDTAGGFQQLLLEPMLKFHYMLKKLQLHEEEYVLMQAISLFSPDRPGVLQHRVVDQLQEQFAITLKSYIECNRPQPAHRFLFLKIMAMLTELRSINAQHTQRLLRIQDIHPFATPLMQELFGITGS
Cytochrome P450 2C19 (Homo sapiens), sequence (P33261 whole entry, looked up): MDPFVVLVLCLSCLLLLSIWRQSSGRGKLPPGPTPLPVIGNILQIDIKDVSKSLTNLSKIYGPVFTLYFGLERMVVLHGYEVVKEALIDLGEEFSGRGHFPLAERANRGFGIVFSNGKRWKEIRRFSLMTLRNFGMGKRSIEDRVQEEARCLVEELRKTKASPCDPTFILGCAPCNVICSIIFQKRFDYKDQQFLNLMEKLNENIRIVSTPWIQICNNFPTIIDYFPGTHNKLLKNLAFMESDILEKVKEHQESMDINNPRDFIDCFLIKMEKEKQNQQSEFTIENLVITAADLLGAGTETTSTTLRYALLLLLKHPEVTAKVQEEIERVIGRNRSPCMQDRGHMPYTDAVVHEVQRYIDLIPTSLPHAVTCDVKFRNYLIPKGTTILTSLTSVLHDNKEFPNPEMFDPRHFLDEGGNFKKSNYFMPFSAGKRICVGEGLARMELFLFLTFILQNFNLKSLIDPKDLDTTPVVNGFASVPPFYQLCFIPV
Cytochrome P450 2C9 (Homo sapiens), sequence (P11712 whole entry, looked up): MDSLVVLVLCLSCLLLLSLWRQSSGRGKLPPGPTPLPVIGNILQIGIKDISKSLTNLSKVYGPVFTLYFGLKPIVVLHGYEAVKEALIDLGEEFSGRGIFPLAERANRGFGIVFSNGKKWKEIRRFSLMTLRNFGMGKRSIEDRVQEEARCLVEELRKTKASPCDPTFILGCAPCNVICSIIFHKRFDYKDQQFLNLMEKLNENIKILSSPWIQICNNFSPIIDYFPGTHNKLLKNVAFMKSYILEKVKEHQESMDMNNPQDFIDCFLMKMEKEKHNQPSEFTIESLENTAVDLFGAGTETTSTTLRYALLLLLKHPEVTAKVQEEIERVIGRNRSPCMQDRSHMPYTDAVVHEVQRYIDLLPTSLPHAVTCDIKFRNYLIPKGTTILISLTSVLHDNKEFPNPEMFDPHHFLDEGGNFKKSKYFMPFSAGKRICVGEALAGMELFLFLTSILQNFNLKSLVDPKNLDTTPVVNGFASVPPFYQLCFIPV
Voltage-gated inwardly rectifying potassium channel KCNH2 (Homo sapiens), sequence (Q12809 whole entry, looked up): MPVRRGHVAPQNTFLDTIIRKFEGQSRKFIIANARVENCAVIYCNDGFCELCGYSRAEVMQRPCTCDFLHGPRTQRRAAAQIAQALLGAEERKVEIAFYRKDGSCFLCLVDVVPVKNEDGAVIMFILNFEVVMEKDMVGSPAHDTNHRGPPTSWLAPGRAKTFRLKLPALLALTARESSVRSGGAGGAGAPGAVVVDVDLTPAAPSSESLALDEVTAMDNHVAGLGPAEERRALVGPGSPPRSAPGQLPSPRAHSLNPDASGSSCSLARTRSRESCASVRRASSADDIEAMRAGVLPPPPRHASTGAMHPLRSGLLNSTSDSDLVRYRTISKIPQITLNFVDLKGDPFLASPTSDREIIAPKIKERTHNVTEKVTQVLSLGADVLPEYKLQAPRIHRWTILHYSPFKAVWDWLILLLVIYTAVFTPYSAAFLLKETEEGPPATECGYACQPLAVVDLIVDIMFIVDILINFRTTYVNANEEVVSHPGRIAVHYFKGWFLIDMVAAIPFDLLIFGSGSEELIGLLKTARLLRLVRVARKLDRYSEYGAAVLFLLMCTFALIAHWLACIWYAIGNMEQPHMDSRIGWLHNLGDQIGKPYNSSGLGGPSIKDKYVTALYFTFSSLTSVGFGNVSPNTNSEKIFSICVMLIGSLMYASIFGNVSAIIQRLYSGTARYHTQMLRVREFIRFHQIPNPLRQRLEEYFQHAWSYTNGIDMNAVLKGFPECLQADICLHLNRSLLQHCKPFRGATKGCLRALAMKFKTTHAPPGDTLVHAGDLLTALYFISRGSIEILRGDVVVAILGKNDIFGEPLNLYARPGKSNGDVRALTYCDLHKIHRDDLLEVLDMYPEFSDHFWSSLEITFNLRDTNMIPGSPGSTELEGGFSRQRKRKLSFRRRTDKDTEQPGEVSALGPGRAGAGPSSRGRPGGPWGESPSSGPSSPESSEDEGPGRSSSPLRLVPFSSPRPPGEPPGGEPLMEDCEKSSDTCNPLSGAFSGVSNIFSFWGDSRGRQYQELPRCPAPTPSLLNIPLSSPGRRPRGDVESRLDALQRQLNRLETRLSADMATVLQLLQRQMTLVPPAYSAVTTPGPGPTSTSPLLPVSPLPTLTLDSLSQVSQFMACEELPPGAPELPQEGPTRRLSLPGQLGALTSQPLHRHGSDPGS
Cytochrome P450 1A2 (Homo sapiens), sequence (P05177 whole entry, looked up): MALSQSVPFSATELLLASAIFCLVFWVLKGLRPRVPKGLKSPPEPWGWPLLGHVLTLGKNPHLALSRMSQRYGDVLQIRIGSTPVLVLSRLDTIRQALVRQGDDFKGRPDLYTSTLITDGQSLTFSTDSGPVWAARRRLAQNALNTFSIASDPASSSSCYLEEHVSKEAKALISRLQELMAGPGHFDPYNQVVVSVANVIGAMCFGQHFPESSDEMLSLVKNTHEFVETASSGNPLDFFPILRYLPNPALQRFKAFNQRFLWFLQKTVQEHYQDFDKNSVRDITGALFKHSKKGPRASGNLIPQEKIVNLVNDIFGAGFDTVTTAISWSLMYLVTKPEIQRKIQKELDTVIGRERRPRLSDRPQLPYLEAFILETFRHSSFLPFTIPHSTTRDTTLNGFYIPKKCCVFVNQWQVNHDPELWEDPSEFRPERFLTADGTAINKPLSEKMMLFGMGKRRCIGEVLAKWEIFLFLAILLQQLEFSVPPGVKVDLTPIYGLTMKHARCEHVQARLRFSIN
Acetylcholinesterase (Homo sapiens), sequence (P22303 whole entry, looked up): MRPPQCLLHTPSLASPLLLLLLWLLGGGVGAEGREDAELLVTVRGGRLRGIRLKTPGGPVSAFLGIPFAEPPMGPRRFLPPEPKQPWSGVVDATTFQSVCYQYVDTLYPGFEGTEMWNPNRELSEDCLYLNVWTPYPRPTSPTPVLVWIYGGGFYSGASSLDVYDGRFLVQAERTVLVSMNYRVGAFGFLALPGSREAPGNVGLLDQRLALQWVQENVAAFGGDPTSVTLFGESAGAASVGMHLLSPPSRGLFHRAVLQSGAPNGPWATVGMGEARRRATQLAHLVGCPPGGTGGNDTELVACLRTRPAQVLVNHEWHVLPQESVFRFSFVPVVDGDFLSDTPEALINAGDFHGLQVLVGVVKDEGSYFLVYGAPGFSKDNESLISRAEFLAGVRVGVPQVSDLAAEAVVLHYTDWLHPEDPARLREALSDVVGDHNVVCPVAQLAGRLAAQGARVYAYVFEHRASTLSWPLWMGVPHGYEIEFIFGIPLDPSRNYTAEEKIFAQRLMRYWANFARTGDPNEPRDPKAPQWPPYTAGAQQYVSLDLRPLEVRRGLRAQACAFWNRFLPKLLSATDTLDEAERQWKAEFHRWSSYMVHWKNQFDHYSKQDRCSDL
Cytochrome P450 2D6 (Homo sapiens), sequence (P10635 whole entry, looked up): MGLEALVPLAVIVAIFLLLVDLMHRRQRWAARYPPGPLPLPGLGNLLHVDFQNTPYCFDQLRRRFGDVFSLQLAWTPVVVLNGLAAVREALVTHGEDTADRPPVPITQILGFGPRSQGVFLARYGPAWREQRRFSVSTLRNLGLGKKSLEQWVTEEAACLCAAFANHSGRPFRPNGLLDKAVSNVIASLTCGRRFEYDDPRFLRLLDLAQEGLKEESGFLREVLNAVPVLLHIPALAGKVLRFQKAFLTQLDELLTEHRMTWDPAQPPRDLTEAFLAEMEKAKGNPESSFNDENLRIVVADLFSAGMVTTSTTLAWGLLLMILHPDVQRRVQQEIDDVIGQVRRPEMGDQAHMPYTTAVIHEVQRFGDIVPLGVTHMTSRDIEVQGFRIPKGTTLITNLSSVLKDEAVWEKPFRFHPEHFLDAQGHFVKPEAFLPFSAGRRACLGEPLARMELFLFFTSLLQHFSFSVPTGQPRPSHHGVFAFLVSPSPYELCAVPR
Cytochrome P450 3A4 (Homo sapiens), sequence (P08684 whole entry, looked up): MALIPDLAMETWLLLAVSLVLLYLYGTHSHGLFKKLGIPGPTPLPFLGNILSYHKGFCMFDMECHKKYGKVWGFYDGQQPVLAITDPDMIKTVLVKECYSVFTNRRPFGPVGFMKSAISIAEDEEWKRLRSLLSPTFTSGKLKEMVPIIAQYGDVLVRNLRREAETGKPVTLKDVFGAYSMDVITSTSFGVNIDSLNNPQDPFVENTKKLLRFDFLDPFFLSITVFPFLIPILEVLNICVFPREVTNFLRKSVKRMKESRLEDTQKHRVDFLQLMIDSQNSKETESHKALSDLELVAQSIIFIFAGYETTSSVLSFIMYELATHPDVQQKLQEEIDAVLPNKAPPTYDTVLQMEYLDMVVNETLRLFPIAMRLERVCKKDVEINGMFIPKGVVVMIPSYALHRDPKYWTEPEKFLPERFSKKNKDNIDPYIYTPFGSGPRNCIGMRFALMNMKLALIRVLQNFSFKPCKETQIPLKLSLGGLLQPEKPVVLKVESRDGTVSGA

With `Clc1ccc(C(OCCN2CCCCC2)c2ccccc2)cc1` (stereo not drawn), the Potency entry in test [1], in test [2], in test [3], in test [4], in [5] and in [6] was “inactive” in each case. The Potency result in [9], in test [10], in test [11], in test [12], in test [13] and in test [16] was “inactive” each time. Further, the max activation in test [7] was -3.11%. In addition, the Potency was 12.6 µM (active) in test [8], 0.174 µM (active) in test [14], 24.5 µM (active) in test [15] and 0.601 µM (active) in test [17].

`CC1(C)CCC(Cc2ccc(Cl)cc2)C1(O)Cn1cncn1` (stereo not drawn): the Potency result in test [1], in [4], in test [10], in test [11], in [12] and in test [13] was “inactive” throughout. The Potency in test [6] was 9.69 µM (active); in [14], 35.6 µM (active); in test [15] it was 0.126 µM (active); in test [16], 0.178 µM (active); in [18], 39.9 µM (active); in [19], 0.0317 µM (active).

In the case of `CN1[C@@H]2CC[C@H]1CC(OC(=O)c1cc(Cl)cc(Cl)c1)C2` (stereo partly drawn), the Potency entry in test [1], in [2], in test [5], in test [6], in test [11] and in test [12] was “inactive” each time. Besides, the Potency entry in [13], in test [15], in [16] and in test [19] was “inactive” each time. For the same molecule, the Potency in [14] was 0.055 µM (active); in test [17], 7.56 µM (active).

`C(=NC1CCCCC1)=NC1CCCCC1`: the Potency entry in [1], in test [2], in [10], in test [11], in [12] and in [16] was “inactive” in each case. In addition, the Potency result in test [18], in test [17] and in test [19] was “inactive” each time. Also, the Potency is 13.8 µM (active) in [3]; 61.5 µM (active) and 54.5 µM (active) in test [6]; 63.3 µM (active) in [14].

For `COc1ccc(-c2ccccc2)cc1NNC(=O)OC(C)C`, the Potency result in [1], in [2], in [10], in test [11], in [12] and in test [13] was “inactive” each time. Further, in test [17], the Potency result is “inactive”. The Potency is 71.5 µM (active) in [6]; 0.83 µM (active) in test [14]; 0.262 µM (active) in [15]; 2.62 µM (active) in test [16]; 5.88 µM (active) in test [18]; 1.04 µM (active) in test [19].

For the molecule `OC(c1ccc(Cl)cc1)(c1ccc(Cl)cc1)c1cccnc1`, the Potency result in test [1], in [2], in [4], in test [5], in [10] and in test [11] was “inactive” each time. Besides, the Potency result in test [12] and in test [13] was “inactive” throughout. Besides, the Potency is 61.1 µM (active) in test [6]; 11.2 µM (active) in test [14]; 0.0796 µM (active) in test [15]; 0.448 µM (active) in test [16]; 35.6 µM (active) in test [18]; 34.7 µM (active) in test [17]. Moreover, the Potency in test [19] is 2.24 µM (active).

In the case of `CCC(C)(NC(=O)c1cc(Cl)c(C)c(Cl)c1)C(=O)CCl` (stereo not drawn), the Potency result in test [1], in test [10], in [11] and in test [13] was “inactive” in each case. Also, the Potency in [2] was 61.5 µM (active); in test [4], 21.8 µM (active); in test [14], 35.8 µM (active); in [15], 25.3 µM (active); in test [16], 35.8 µM (active); in test [18] it was 2.26 µM (active). For the same molecule, the Potency in [17] is 43.9 µM (active); in [19] it was 6.37 µM (active).
